The text below walks through data of PubChem BioAssay AID493169 (National Center for Advancing Translational Sciences (NCATS), 2011).

Results filed as inconclusive are left out. Active and inactive are the calls of the source. The call rests on the fitted dose curve; in most records, active means well fitted inhibition curve with a large enough effect; inconclusive means small, poorly fitted or top-dose-only effect; inactive means flat fitted curve, though single readings scatter.
On the % scale 0 is the no-effect control and ±100 the full control effect; potency means the concentration at half of the fitted maximal effect.

The test in a line: CHOP2 Reporter Counterscreen Assay for Inhibitors of Ubiquitin-specific Protease USP2a.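 Further: activated enterokinase alone at 50 pM in a cell-free format rather than USP2a or CHOP2; nearly all actives have a fitted effect of over 55% in size.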 The conditions noted are these: purified enterokinase, fluorogenic substrate, 485/531 nm; series mostly up to 38.3 µM; activity change, negative = inhibition: at the top concentration. The essentials:
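Cell-free counterscreen with pre-activated enterokinase alone (50 pM final) in 20mM Tris-HCl pH 8.0, 2mM CaCl2, 2mM beta-mercaptoethanol, 0.05% CHAPS; compound preincubation 30 min RT, reporter substrate 25nM final, fluorescence read after 10 min (Ex 485/Em 531).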
For orientation: Counterscreens check selectivity or assay interference.
For `O=C(CN1C(=O)/C(=C2\SC(=S)N(CCS(=O)(=O)O)C2=O)c2ccccc21)Nc1cccc(Br)c1`, the Potency is 12.6 µM (active). Turning to `Cc1ccc(C(=O)COC(=O)CNC(=O)CN2C(=O)c3ccccc3C2=O)cc1`, the “activity change, negative = inhibition” value was 4.51% (inactive).

As to `COC(=O)C1CCN(C(=O)c2cc(-c3ccco3)nc3ccccc23)CC1`, the Potency was 3.98 µM (active).

Take `C[C@](N)(Cc1ccc(O)c(O)c1)C(=O)O`: the “activity change, negative = inhibition” value was -9.19% (inactive). Same read-out and setting: the same measure for `Cc1onc(-c2ccccc2)c1C(=O)N1CCN(C)CC1`: 1.29% (inactive); for `O=C(CSc1nc2ccccc2c(=O)n1CC1CCCO1)NCc1ccccc1` (centres undefined): -3.39% (inactive).

Turning to `CCOc1ccc(Cn2c(=O)sc3ccccc32)cc1OC`, the “activity change, negative = inhibition” value is 2.91% (inactive).

Consider `CC1=CC(C)(C)N(C(=O)c2ccccc2)c2ccccc21`, for which the “activity change, negative = inhibition” value is 6.73% (inactive). Same read-out and setting: the same measure for `COc1ccc(C(=O)C[N+]2(C)CCOCC2)cc1`: 6.58% (inactive). In the case of `COc1ccc(Cc2nnc(NC(=O)Cc3cccs3)s2)cc1`, the Potency was 1.78 µM (active).

For `FC(F)(F)c1cnc2c(c1)Nc1ccccc1S2`, the “activity change, negative = inhibition” value was 7.72% (inactive). Still for that read-out and setting: next, `CCNC1=C(Cl)C(=O)c2ccccc2C1=O`: 8.75% (inactive); `Cc1cccc(Nc2nc(NCc3ccco3)c3ccccc3n2)c1`: -15.7% (inactive); `Cc1ccc(NC(=O)Cn2nc(C)c3ccccc3c2=O)cc1F`: 4.42% (inactive).

With `O=C(NC(=S)N1CCCc2ccccc21)c1ccc([N+](=O)[O-])cc1`, the “activity change, negative = inhibition” value is 6.3% (inactive). Still for that read-out and setting: the same measure for `CC(=O)Nc1ccc(Nc2cc(C)nc(Nc3ccc(NC(C)=O)cc3)n2)cc1`: -3.67% (inactive). As to `CC(=O)c1ccc2c(c1)C1C=CCC1C(C(=O)O)N2` (centres undefined), the Potency is 11.2 µM (active). As to `O=C1c2ccccc2C(=O)N1CCC1=CCCCC1`, the “activity change, negative = inhibition” value is -0.258% (inactive). Consider `Cc1ccc(C)n1-c1cc(S(=O)(=O)N2CCOCC2)ccc1N1CCCC1`, for which the “activity change, negative = inhibition” value is 5.06% (inactive).
